According to PubChem BioAssay AID2451 (National Center for Advancing Translational Sciences (NCATS), 2010):
In all, about 290,000 compounds went through this assay and about 2,100 (0.72%) were called active. Roughly 4% stayed inconclusive and do not appear here. What follows is part of a selection rich in actives, with near analogues and random picks from the rest. Values without a mark were called inactive. Calls come from the whole dose curve; as a rule, active = well fitted inhibition curve with a large enough effect; inconclusive = small, poorly fitted or top-dose-only effect, or effect the other way; inactive = flat fitted curve, though single readings scatter.

These compounds were tested against Fructose-bisphosphate aldolase (Giardia intestinalis (strain ATCC 50803 / WB clone C6)) (UniProt A8B2U2) (assay: qHTS Assay for Inhibitors of Fructose-1,6-bisphosphate Aldolase from Giardia Lamblia). Settings: purified Giardia FBPA; series mostly up to 59.6 µM; activity, negative = inhibition: at the top concentration.
Sequence of Fructose-bisphosphate aldolase (Giardia intestinalis (strain ATCC 50803 / WB clone C6)) (A8B2U2 whole entry, looked up): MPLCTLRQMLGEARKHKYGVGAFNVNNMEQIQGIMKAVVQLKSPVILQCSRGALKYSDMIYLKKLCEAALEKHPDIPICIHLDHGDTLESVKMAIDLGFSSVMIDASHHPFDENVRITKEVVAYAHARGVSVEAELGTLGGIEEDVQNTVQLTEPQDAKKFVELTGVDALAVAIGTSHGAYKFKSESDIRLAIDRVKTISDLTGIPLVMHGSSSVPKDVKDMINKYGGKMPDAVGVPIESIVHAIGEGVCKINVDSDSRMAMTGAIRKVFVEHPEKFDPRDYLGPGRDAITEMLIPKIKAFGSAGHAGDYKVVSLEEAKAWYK
Procedure, shortened: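 40 nM FBPA preincubated 10 min at RT with compound (up to 57.5 uM final), then substrate plus GAPDH/TPI/NAD/arsenate coupling and diaphorase/resazurin added. Fluorescence read after 20 min at RT, 525/598 nm.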
% is set by controls: 0 for no effect and ±100 for the full control effect; potency is the fitted concentration of half-maximal effect.
Note: nearly all actives have a fitted effect of over 55% in size.

Row | Structure (SMILES) | activity, negative = inhibition [%] | Potency
1 | COc1ccc(S(=O)(=O)NCCc2c[nH]c3ccccc23)cc1OC | -11 | 
2 | COCn1c(C(O)c2ccccc2)cc2ccccc21 (configuration not stated) | 9.67 | 
3 | Cc1cc(=O)[nH]c(SCC(=O)Nc2ccc(Br)cc2)n1 | -7.83 | 
4 | Cn1nnc(NC(=S)NC(=O)c2ccccc2)n1 |  | 3.15 µM (active)
5 | Cc1ccccc1OCC(=O)Nc1nnc(S(=O)(=O)N2CCCC2)s1 | 0.701 | 
6 | CS(=O)(=O)N1CCN(C(=O)Cc2ccccc2)CC1 | 1.56 | 
7 | COC(=O)c1cccc(N2C(=O)C3C4C=CC(CC4)C3C2=O)c1 (configuration not stated) | 5.94 | 
8 | CC1(C)Cc2ccccc2/C(=C/C(=O)c2ccccc2)N1 | 3.19 | 
9 | Cc1ccc(C)c(N2CCN(S(=O)(=O)c3c(C)[nH]c(C)c3C(=O)N3CCCC3)CC2)c1 | 6.26 | 
10 | Cc1ccc(OCCCCc2c(C)n[nH]c2C)cc1 |  | 20 µM (active)
11 | CC(=O)NC(CC(=O)Nc1nccs1)c1ccccc1 (configuration not stated) | 19.9 | 
12 | N#CC1=C(N)Oc2[nH]c(=S)[nH]c(=O)c2C12C(=O)Nc1ccccc12 (configuration not stated) |  | 6.29 µM (active)
13 | COc1ccc(CNC(=O)c2cc(=O)c3c(C)cc(C)cc3o2)cc1 | -2.56 | 
14 | C=C(Br)Cn1c(CCCC)nc2ccccc21 | 8.1 | 
15 | CC(=O)NCCC(=O)Nc1cc(S(=O)(=O)N2CCOCC2)ccc1N1CCOCC1 | 6.3 | 
16 | N#CC1=C(N)Oc2n[nH]c(CSc3ccccc3)c2C12C(=O)Nc1ccccc12 (configuration not stated) | -8.13 | 
17 | CCc1ccc2c(c1)C1(NN=C(c3ccccc3)S1)C(=O)N2 (configuration not stated) |  | 15.8 µM (active)
18 | Cc1ccc(O)c(/C=N/NC(=O)COc2ccc3c(C)cc(=O)oc3c2)c1 | 9.07 | 
19 | Cc1ccc(NS(=O)(=O)c2ccc3c(c2)oc(=O)n3C)c(C)c1 | -5 | 
20 | CCCCN1C(=O)C(C)=C(C)C1OCCc1ccc(OC)c(OC)c1 (configuration not stated) | 4.28 | 
21 | CN(Cc1ccccc1)C(=O)c1cccc(C(=O)N(C)Cc2ccccc2)c1 | -0.983 | 
22 | COc1ccc(NC(=O)c2cc(-c3cc(OC)c(OC)c(OC)c3)nc3ccccc23)c(OC)c1 | 7.02 | 

Row | Structure (SMILES) | activity, negative = inhibition [%] | Potency
23 | CC(=O)c1nc2ccccc2n1Cc1ccccc1 | -5.52 | 
24 | COc1ccccc1CCNS(=O)(=O)c1cn(C)nc1C | 3.76 | 
25 | CCOCCOC(=O)C1=C(C)NC(=O)NC1c1ccc2c(c1)OCO2 (configuration not stated) | 7.55 | 
26 | CC(NC(=S)NNS(=O)(=O)c1ccc(C(C)(C)C)cc1)c1ccccc1 (configuration not stated) | -2.32 | 
27 | c1ccc2c(c1)CCc1snnc1-2 | 2.66 | 
28 | Cc1cccc(N(Cc2ccccc2)C(=O)c2ccccc2F)c1 | 7.97 | 
29 | Cc1nc(-c2ccc(Cl)cc2)sc1C(=O)NN | -0.949 | 
30 | O=C(Nc1ccc(O)cc1)c1ccc(NC(=O)c2ccco2)cc1 | 4.74 | 
31 | CCN(CC(=O)Nc1cccc(S(N)(=O)=O)c1)Cc1nc2ccccc2c(=O)[nH]1 | -26.8 | 
32 | O=C(Nc1cccc(Cl)c1)c1cc(S(=O)(=O)N2CCCCC2)c[nH]1 | 7.52 | 
33 | COc1ccc(CNC(=O)c2ccc(Br)s2)cc1OC | 2.95 | 
34 | COc1ccccc1CN1CCN(Cc2cc(OC)c(OC)cc2OC)CC1 |  | 25.1 µM (active)
35 | O=C(NC(=S)Nc1ccc(Cl)cc1Cl)C1CC1 | -5.9 | 
36 | O=S(=O)(c1ccc(NC(=S)NN=C(C2CC2)C2CC2)cc1)N1CCOCC1 |  | 7.06 µM (active)
37 | Cc1cc(C)n(-c2ccc(Cl)c(C(=O)O)n2)n1 |  | 15.8 µM (active)
38 | CCOC(=O)[C@@H]1[C@H]2COc3cc(OC)ccc3[C@@H]2N2C(=O)N(c3cccc(C)c3)C(=O)[C@@]12C | 7.91 | 
39 | O=C(c1ccccc1)N1N=C(c2ccccc2O)CC1c1ccc(Br)cc1 (configuration not stated) | -3.32 | 
40 | O=C(O)c1c(NC(=O)N2CCCC2)sc2c1CCCC2 | -17.4 | 
41 | CC(=O)Nc1cccc(Nc2nc(-c3cccs3)nc3ccccc23)c1 | 4.7 | 
42 | C=CCc1cc(C)ccc1OCCCn1ccnc1 |  | 25.1 µM (active)
43 | CCS(=O)(=O)Nc1ccc(C(=O)NCCSc2ccccc2)cc1 | 9.82 | 
44 | COc1ccccc1C1C(C(N)=O)=C(C)Nc2nc(CCCO)nn21 (configuration not stated) | -8.27 | 

Row | Structure (SMILES) | activity, negative = inhibition [%] | Potency
45 | CCn1c(SCC(=O)N/N=C/c2ccccc2OCC(=O)O)nnc1-c1ccc(C(C)(C)C)cc1 | -14 | 
46 | O=C(c1n[nH]c2c1CCC2)N1CCCC(Nc2cccc(F)c2)C1 (configuration not stated) | -1.71 | 
47 | CC(=O)N[C@@H](C)C(=O)N1CCC(n2nccc2NC(=O)CCCc2ccccc2)CC1 | -11.4 | 
48 | O=C(Nc1ccccc1)/C(=C\c1ccco1)NC(=O)c1ccco1 | -17.9 | 
49 | Cc1ccc(C(=O)Nc2cccc3ncccc23)cc1[N+](=O)[O-] | -3.73 | 
50 | CCOc1cc(C2/C(=C(/O)c3ccc(S(=O)(=O)N4CCCCC4)cc3)C(=O)C(=O)N2CCOC)ccc1O (configuration not stated) | 20.3 | 
51 | CCCOc1ccc(-c2nc(N)n[nH]2)cc1 | -0.264 | 
52 | COCCNC(=S)Nc1cc(S(=O)(=O)N2CCOCC2)ccc1N1CCCCC1 |  | 2.81 µM (active)
53 | CCc1ccc2c(c1)C(c1ccc([N+](=O)[O-])cc1)=NNC(c1ccccc1)=N2 | 0.182 | 
54 | CCCCC(=O)N/N=C/c1c(O)n(-c2ccccc2)c(=O)[nH]c1=O |  | 8.89 µM (active)
55 | CCCc1nc2ccccc2c(=O)n1NC(=O)c1c(O)c2ccccc2[nH]c1=O | 13.6 | 
56 | Cc1ccc2c(Cl)c(C(=O)NCCCn3ccnc3)sc2c1 | 0.0784 | 
57 | CC(=O)OCCN(CCCn1c(-c2ccncc2)nc2ccccc21)c1nc(-c2ccc(C)cc2)cs1 | -10.8 | 
58 | CCc1ccc(S(=O)(=O)N/N=C\c2ccc([N+](=O)[O-])o2)cc1 | -19.2 | 
59 | Cc1ccc(/C=N/NC(=O)CNC(=O)COc2ccccc2)o1 | -0.787 | 
60 | COc1cc(NC(=O)NCC2CCN(Cc3ccc(C)cc3)CC2)cc(OC)c1OC | 8.41 | 
61 | COc1ccc2oc(=O)c(C(=O)NCc3ccccn3)cc2c1 | -15.7 | 
62 | CCc1ccc(NC(=O)C(=O)NNC(=O)c2cccs2)cc1 | -2.46 | 
63 | COc1ccc(C)cc1N(CC(=O)N1CCCC1)S(=O)(=O)c1ccccc1 | 8.2 | 
64 | COc1ccccc1NC(=O)N1C[C@@H]2C[C@@H](C1)c1cccc(=O)n1C2 | 11.9 | 
65 | C=CCNC(=S)/N=c1/ccccn1Cc1ccccc1 |  | 14.1 µM (active)
66 | COc1cccc(C(=O)Nc2nnc(S(=O)(=O)N3CCCCC3)s2)c1 |  | 17.8 µM (active)

Row | Structure (SMILES) | activity, negative = inhibition [%] | Potency
67 | COc1ccc(C(=O)CC(=O)c2ccc(C)cc2)c(O)c1 | 0.0144 | 
68 | CCN(CC(=O)Nc1ccc(Cl)c(S(=O)(=O)N(C)C)c1)Cc1nc2ccccc2c(=O)[nH]1 | -22.3 | 
69 | CCNC(=O)CC1C(=O)N(c2ccc(OC)cc2)C(=O)N1CCOC (configuration not stated) | -9.69 | 
70 | CCCC1=Nc2cc(C(=O)NCCN3CCCC3)ccc2Sc2ccccc21 | -13.9 | 
71 | Cc1ccc(/C=C(\C#N)C(=O)Nc2cccc3ncccc23)o1 |  | 5.61 µM (active)
72 | COc1ccccc1CN1CC2(CCN(S(=O)(=O)c3ccccc3)CC2)C1 | 1.62 | 
73 | O=C(c1ccccc1)N1CCN(C(=O)c2cc3nc(-c4ccccc4)cc(C(F)(F)F)n3n2)CC1 | -1.21 | 
74 | CO/N=C(\C(=O)N[C@@H]1C(=O)N2C(C(=O)O)=C(COC(C)=O)CS[C@H]12)c1csc(N)n1 (stereo in doubt) |  | inactive
75 | Cc1nc(N2CCOCC2)sc1C(=O)NN |  | 12.6 µM (active)
76 | Cc1ccc(C(=O)NC2CCN(C(=O)Nc3ccc(F)cc3)CC2)cc1 | -11.8 | 
77 | Cc1nnc(SCC(=O)NC2CCCC2)s1 | -2.13 | 
78 | Cc1c(Cl)cccc1NC(=S)NCC(O)c1ccccc1 (configuration not stated) | 0.0635 | 
79 | Cc1ccc(/C=N/NC(=O)c2cc3ccccc3cc2O)o1 | -19.7 | 
80 | S=C(c1ccccc1)N1CCCC1 | -8.06 | 
81 | Cc1ccc(SCCSc2ncccn2)cc1 | 2.18 | 
82 | O=C(/C=C/c1ccco1)NC(=S)Nc1ccccc1Br | -12.7 | 
83 | O=C(NC(=S)Nc1ccc(S(=O)(=O)N2CCOCC2)cc1)c1ccccc1[N+](=O)[O-] | -23.5 | 
84 | CCOc1ccccc1/C=N/NC(=O)CNC(=O)COc1ccccc1 |  | 17.7 µM (active)
85 | O=c1nc(N/N=C/c2ccco2)cn[nH]1 |  | 17.7 µM (active)
86 | COc1ccc(CNCCc2c[nH]c3ccccc23)cc1OC |  | 17.8 µM (active)
87 | Cc1ccc(CNC(=O)C2CCCN2S(=O)(=O)c2ccc3c(c2)C(C)(C)C(=O)N3C)cc1 (configuration not stated) | -6.54 | 
88 | COc1ccccc1CC(=O)Nc1ccc(S(=O)(=O)N2CCCC2)cc1 | 3.51 | 

Row | Structure (SMILES) | activity, negative = inhibition [%] | Potency
89 | C=C(C)CNC(=S)N/N=C/c1ccccc1OCC(=O)O |  | 17.7 µM (active)
90 | CCc1nnc(NC(=O)CSc2nnc(-c3ccncc3)n2Cc2ccccc2)s1 | 0.288 | 
91 | COc1cc(CN2CC(C)CC(C)C2)cc([N+](=O)[O-])c1O (configuration not stated) | -12.8 | 
92 | Cn1c(=O)n(C)c2cc(S(=O)(=O)Nc3ccc(F)cc3)ccc21 | 0.615 | 
93 | COC(=O)c1cc(S(=O)(=O)N2CCN(c3cc(C)ccc3C)CC2)c[nH]1 | -28.7 | 
94 | COC(=O)CC1=NN(c2nc(C)cc(C)n2)C(=O)C1 |  | 5.61 µM (active)
95 | O=C(NC(c1ccccc1)c1ccccc1)N1CCN(CCO)CC1 | 2.22 | 
96 | O=C(O)C(c1ccccc1)N1C(=O)/C(=C\c2ccc(-c3cccc(Cl)c3)o2)SC1=S (configuration not stated) | 0.845 | 
97 | CCOc1ccc(N(C)Cc2cc(=O)oc3ccc(OC)cc23)cc1 | 6.29 | 
98 | Cc1cc(C)cc(N(CC(=O)NC2CCCC2)C(=O)CCC(=O)Nc2nccs2)c1 | -3.79 | 
99 | CC/C(=N\NC(=O)c1c(C)nc2ccccn12)c1ccc(Cl)cc1 | 3.33 | 
100 | Nc1c(C(=O)NCc2ccccc2)nnn1Cc1cccc(Cl)c1 | -0.252 | 
101 | Cc1cc(C)cc(NC(=O)C2CCN(c3nc(C)cc(C)n3)CC2)c1 | 9.22 | 
102 | CCCc1nc2ccccc2c(=O)n1/N=C/c1ccc(O)c(O)c1 |  | 2.51 µM (active)
103 | CCOC(=O)N1CCC(NC(=O)c2ccc3nc(N4CCOCC4)sc3c2)CC1 | 0.489 | 
104 | Cn1c(SCC(=O)N/N=C/c2ccc(O)c(O)c2)nc2ccccc21 | -28.4 | 
105 | COc1ccc(-c2csc(Nc3ccc(O)cc3)n2)cc1 | -23 | 
106 | Oc1c(C=Nc2cccc3nsnc23)ccc2ccccc12 |  | 5 µM (active)
107 | C/C(=N\NC(=O)c1cccc([N+](=O)[O-])c1)c1cccnc1 | -13.4 | 
